This note sets out measurements from PubChem BioAssay (NCI).

Test systems include BT-549 breast; MDA-MB-435 melanoma; SW-620 colon; MCF7 breast; HCT-116 colon; HCC-2998 colon; KM12 colon.
What all share (experiment): NCI-60 one-dose screen, 48 h (100 = growth as untreated, 0 = no growth, -100 = all killed)
Holding throughout (settings): 10 µM unless noted

The panel holds about 83,000 compounds, 20% with a hit somewhere; the sample as a whole holds those more often.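 A percent growth of 40 corresponds to 60% growth inhibition; 0 means no net growth; -100 means all cells died. Active threshold: below 10.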 A number with no mark means an inactive call. The source made the active and inactive calls.

In the case of `COc1ccc(-c2cc(-c3nnc(SCC(=O)Nc4ccc(/C(C)=N\O)cc4)o3)c3ccccc3n2)cc1`, the growth with BT-549 breast was 108%; in the assay with MDA-MB-435 melanoma, 110%; in the assay on SW-620 colon, 105%; in the assay with MCF7 breast, 96.1%; in the assay on HCT-116 colon, 107%; in the assay on HCC-2998 colon it was 101%.

Take `Nc1ccc(C2=NN(C(=O)c3cc(-c4ccc(Cl)cc4)nc4ccccc34)C(c3ccc(Cl)cc3)C2)cc1` (stereo unspecified): the growth in the assay on BT-549 breast was 52.3%; with MDA-MB-435 melanoma it was -23.1% (active); in the assay on SW-620 colon, 29.6%; in the assay with MCF7 breast, 14.8%; in the assay on HCT-116 colon it was 23%; in the assay on HCC-2998 colon, 62.9%.

Regarding `CC(=O)OCC1SC(OC(C)=O)C(NC(=O)/C=C/CCl)C(OC(C)=O)C1OC(C)=O` (stereo unspecified), the growth is 105% with BT-549 breast; 101% in the assay on MDA-MB-435 melanoma; 107% with SW-620 colon; 85.8% in the assay with MCF7 breast; 101% in the assay with HCT-116 colon; 104% in the assay on HCC-2998 colon.

For the compound `COc1cc(C2=NN(c3ccccc3)C(c3cccc(Nc4ccnc5cc(C(F)(F)F)ccc45)c3)C2)cc(OC)c1OC` (stereo unspecified), the growth in the assay with BT-549 breast is 114%; in the assay with MDA-MB-435 melanoma, 104%; in the assay with SW-620 colon, 94.8%; with MCF7 breast, 80.6%; with HCT-116 colon, 89.7%; with HCC-2998 colon, 90%.

For the compound `COc1ccc(-c2cn(-c3ccc(Cl)cc3)c(=S)[nH]2)cc1OC`, the growth is 78.6% with BT-549 breast; 86.1% with MDA-MB-435 melanoma; 114% in the assay on SW-620 colon; 72.2% in the assay on MCF7 breast; 32.2% in the assay on HCT-116 colon; 79.2% in the assay on HCC-2998 colon.

Regarding `COc1ccc2nc(-c3ccc(OC)c(OC)c3)cc(-c3nnc(SCC(=O)Nc4ccc(C(C)=O)cc4)o3)c2c1`, the growth in the assay on BT-549 breast is 102%; in the assay on MDA-MB-435 melanoma it was 103%; in the assay on SW-620 colon, 103%; with MCF7 breast, 94.9%; in the assay on HCT-116 colon, 89.7%; in the assay with HCC-2998 colon, 111%.

For the compound `S=c1ssnc1-c1cc2ccccc2o1`, the growth in the assay with BT-549 breast was 103%; in the assay with MDA-MB-435 melanoma it was 57%; with SW-620 colon, 71.5%; in the assay with MCF7 breast it was 65.5%; in the assay on HCT-116 colon it was 59.5%; with HCC-2998 colon, 98.3%.

Consider `NCCN1CCNCC1`, for which the growth in the assay with BT-549 breast is 130%; in the assay with MDA-MB-435 melanoma, 105%; with SW-620 colon it was 103%; in the assay with MCF7 breast it was 96.6%; with HCT-116 colon it was 105%; with HCC-2998 colon, 94.3%.

As for `CC(C)(C#N)c1cc(F)cc(C(=O)Nc2cc(Nc3ncccc3-c3ncnc4nc[nH]c34)ccc2F)c1`, the growth was 39.7% with BT-549 breast; 48% with MDA-MB-435 melanoma; 28.7% in the assay with SW-620 colon; 58.1% with MCF7 breast; 19.2% in the assay on HCT-116 colon; 27.3% in the assay with HCC-2998 colon.

Regarding `COc1ccc2nc(-c3ccc(Cl)cc3)cc(-c3nnc(SCC(=O)Nc4ccc(/C(C)=N\O)cc4)o3)c2c1`, the growth in the assay on BT-549 breast is 25.4%; in the assay on MDA-MB-435 melanoma, 16.4%; in the assay on SW-620 colon, 3.98% (active); in the assay with MCF7 breast, 7.93% (active); in the assay with HCT-116 colon, 2.59% (active); in the assay on HCC-2998 colon it was 82%.

As for `C#CCN1C(=O)c2ccccc2N(CC#C)C12CCN(Cc1cn(CC(=O)Nc3ccccc3C(N)=O)nn1)CC2`, the growth in the assay on BT-549 breast was 72.4%; in the assay on MDA-MB-435 melanoma, 91.9%; with SW-620 colon, 94%; in the assay on MCF7 breast, 83.8%; in the assay with HCT-116 colon, 74.4%; in the assay on HCC-2998 colon it was 100%.

With `COc1ccc(Sc2[nH]c(C(C)=O)c3ccccc23)cc1`, the growth with BT-549 breast was 50.1%; in the assay on MDA-MB-435 melanoma, -23.4% (active); with SW-620 colon, 58.6%; with MCF7 breast, 57.5%; with HCT-116 colon, 65.3%; with HCC-2998 colon, 70.2%. For the same compound, the growth in the assay with KM12 colon is 37%.

In the case of `C=C(C)[C@@H]1CC[C@]2(C(=O)n3ccnc3)CC[C@]3(C)[C@H](CC[C@@H]4[C@@]5(C)CCCNC(C)(C)[C@@H]5CC[C@]43C)[C@@H]12`, the growth was 40.2% with BT-549 breast; -34.4% (active) in the assay with MDA-MB-435 melanoma; -62.8% (active) in the assay with SW-620 colon; -20.3% (active) in the assay on MCF7 breast; -76.7% (active) in the assay with HCT-116 colon; 6.43% (active) in the assay with HCC-2998 colon.

With `Cc1nccc2c3ccc(OCc4cn(-c5ccc(Br)cc5)nn4)cc3n(CC(C)C)c12`, the growth in the assay with BT-549 breast was 54.4%; in the assay with MDA-MB-435 melanoma it was 61.3%; with SW-620 colon it was 48%; in the assay with MCF7 breast it was 31.2%; in the assay on HCT-116 colon, 23%; with HCC-2998 colon, 70.3%.

Turning to `COc1cc(C(C)c2ccc3c(ccn3C)c2)cc(OC)c1OC` (stereo unspecified), the growth in the assay with BT-549 breast was 12.7%; with MDA-MB-435 melanoma it was -40.6% (active); in the assay on SW-620 colon, 28%; with MCF7 breast it was 14.6%; in the assay with HCT-116 colon, 5.43% (active); in the assay with HCC-2998 colon, 23.4%.

As for `CCCCn1c(=O)c(/C=C/C(=O)/C=C/c2ccc(O)c(OC)c2)cc2ccc(Cl)cc21`, the growth with BT-549 breast was 11.4%; in the assay with MDA-MB-435 melanoma it was 2.81% (active); in the assay with SW-620 colon, 16.1%; in the assay with MCF7 breast, 46.3%; in the assay on HCT-116 colon, -55.5% (active); in the assay with HCC-2998 colon, 33.3%.

For the compound `COc1ccc2[nH]c3nc4cnccc4cc3c2c1`, the growth with BT-549 breast was 104%; in the assay with MDA-MB-435 melanoma, 109%; with SW-620 colon it was 104%; in the assay on MCF7 breast, 82%; in the assay on HCT-116 colon, 97.9%; in the assay on HCC-2998 colon, 117%.

As for `CC(=O)Oc1ccc(O)cc1`, the growth was 92.7% in the assay with BT-549 breast; 106% in the assay with MDA-MB-435 melanoma; 115% in the assay on SW-620 colon; 88% in the assay on MCF7 breast; 95.3% in the assay on HCT-116 colon; 123% in the assay with HCC-2998 colon.

As for `CCN1CCN(Cc2ccc(NC(=O)c3cccc(C#Cc4cccc5[nH]nc(N)c45)c3)cc2C(F)(F)F)CC1`, the growth was 3.52% (active) in the assay with BT-549 breast; -91.2% (active) with MDA-MB-435 melanoma; -76% (active) with SW-620 colon; -77.8% (active) in the assay with MCF7 breast; -96.5% (active) with HCT-116 colon; -87.4% (active) in the assay on HCC-2998 colon. For the same compound, the growth with KM12 colon was -75% (active).
